Assay results taken from PubChem BioAssay.
Unmarked numbers belong to inactive results. How the calls were made is not given here.

The molecules below were run against Pantothenate synthetase (Mycobacterium tuberculosis (strain ATCC 25618 / H37Rv)) (UniProt P9WIL5) (assay: Coupled enzyme confirmation of inhibitors against recombinant Mtb PanC (AID 375;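 further: 0% = full reaction with vehicle and 100% = no enzyme background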)). Settings: coupled enzyme assay; at 10 µM, stronger effect = higher value.
Sequence of Pantothenate synthetase (Mycobacterium tuberculosis (strain ATCC 25618 / H37Rv)) (P9WIL5 whole entry, looked up): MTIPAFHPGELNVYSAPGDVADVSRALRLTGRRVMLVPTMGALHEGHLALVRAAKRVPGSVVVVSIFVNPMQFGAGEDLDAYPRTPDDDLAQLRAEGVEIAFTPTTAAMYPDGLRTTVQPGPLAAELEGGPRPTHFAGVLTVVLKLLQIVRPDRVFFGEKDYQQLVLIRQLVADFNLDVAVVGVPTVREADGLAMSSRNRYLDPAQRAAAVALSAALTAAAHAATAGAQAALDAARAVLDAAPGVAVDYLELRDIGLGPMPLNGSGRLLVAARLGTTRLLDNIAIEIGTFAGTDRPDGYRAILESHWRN
With `CCc1nc(NCCCN2CCOCC2)c2oc3ccccc3c2n1` the inhibition was 2%.
`CS(=O)(=O)Nc1ccc(S(=O)(=O)Nc2nccs2)cc1` gave an inhibition of 0%.
`O=C(CCn1c(=O)sc2ccccc21)NCc1ccc2c(c1)OCO2` showed an inhibition of 0%.
Work on `CC(=O)Nc1ccc(S(=O)(=O)NCC2CCC(C(=O)NCCCN3CCCC3=O)CC2)cc1` (stereo not drawn) yielded an inhibition of 0%.
Molecule `Nn1c(SCC(=O)Nc2ccc3c(c2)OCO3)nnc1C1CC1` has an inhibition of 4%.
Work on `CCOC(=O)c1cc(C)n(CCCN2CCOCC2)c1C` yielded an inhibition of 0%.
Work on `Cc1nc2nc(-c3cccnc3)nn2c(C)c1Cl` yielded an inhibition of 0%.
In the case of `S=C(c1ccc(-c2cc(Cl)ccc2Cl)o1)N1CCOCC1`, the inhibition is reported as 0%.
Molecule `COc1ccc(CCNS(=O)(=O)c2ccc3oc(C(=O)O)c(C)c3c2)cc1OC` has an inhibition of 0%.
`CCCCNC(=O)c1cc(-c2ccc(F)cc2)on1` gave an inhibition of 6%.
Work on `Cc1cc(Cl)c(S(=O)(=O)N2CCN(c3ccc(F)cc3)CC2)cc1OCC(N)=O` yielded an inhibition of 0%.
Work on `CCc1c(C)c2c(C)nn(-c3ccccc3)c2[nH]c1=O` yielded an inhibition of 0%.
`CCOC(=O)N1CCC(c2cc(=O)n3[nH]c(C)c(-c4ccc(F)cc4)c3n2)CC1` gave an inhibition of 0%.
Work on `CCN(CC)CCCNc1oc(-c2cccc(Cl)c2)nc1C#N` yielded an inhibition of 0%.
`O=C(c1ccc2c(c1)c(=O)oc1ccccc12)N1CCCCC1` was tested, and the inhibition was 6%.
`COc1cccc(-c2nnc(SCC(=O)N3CCCc4ccccc43)o2)c1` showed an inhibition of 0%.
`CCC(C)(C)n1nnnc1C(c1ccc(OC)c(OC)c1)N1CCN(c2ccccc2)CC1` (stereo not drawn) was tested, and the inhibition was 0%.
`CC(=O)N1CCN=C1SCc1ccc(Br)cc1` showed an inhibition of 4%.
In the case of `Nc1c(C(=O)NCc2ccco2)nnn1Cc1ccccc1`, the inhibition is reported as 2%.
For `O=C(Nc1cc(Cl)ccc1Cl)c1noc2c1CCCC2`, the inhibition was 2%.
`O=C(NCc1ccco1)c1cc2sccc2n1Cc1ccccc1` gave an inhibition of 0%.
Work on `Cc1ccc2c(COn3nnc4ccc(S(=O)(=O)N(C)C)cc43)cc(=O)oc2c1C` yielded an inhibition of 3%.
For `S=c1[nH]ncn1-c1ccccn1`, the inhibition was 5%.
